Drawing on the supplement of paper PMC6555819, this text covers PBM binding z-score for 7 sequences.

Common to all, as to experiment: PBM binding z-score (relative to random genomic background probes); higher = stronger binding; sequences stand for … in GC…GCGATTGACAGCGTAGAATGAAGG
The subject of assay [1] is FXR:RXRa (NR concentration 270 nM, RXRa partner concentration 90 nM). Put shortly:
(§1)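 For binding z-scores, the reference was random background probes on custom Agilent 4×180K protein-binding microarrays. These arrays were incubated 1 h with ligand-free nuclear receptor dimers in PBS pH 7.4, 2% milk, 0.02% Triton X-100, 1 mM DTT, 0.2 mg/mL BSA and 0.4 mg/ml salmon testes DNA. Fluorescence was scanned after antibody detection of each partner (one per run) and regression-normalized.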

Assay [2] relates to LXRa:RXRa (NR concentration 270 nM, RXRa partner concentration 90 nM). An outline of the steps:
as §1

For assay [3], the system named is LXRa homodimer (NR concentration 270 nM). Put shortly: as §1
The test system of assay [4] is LXRb:RXRa (NR concentration 270 nM, RXRa partner concentration 90 nM). An outline of the steps: as §1
For assay [5], the system named is LXRb homodimer (NR concentration 270 nM). Put shortly: as §1
The test system of assay [6] is PPARa:RXRa (NR concentration 270 nM, RXRa partner concentration 90 nM). Put shortly:
as §1

In assay [7] the test system is PPARg:RXRa (NR concentration 180 nM, RXRa partner concentration 90 nM). Put shortly: as §1
Assay [8] has as its system PPARg:RXRa 270nM:90nM, anti-RXR (NR concentration 270 nM, RXRa partner concentration 90 nM). Put shortly: as §1
Assay [9] deals with PPARg:RXRa 30nM:10nM, anti-RXR (NR concentration 30 nM, RXRa partner concentration 10 nM). An outline of the steps:
as §1

Assay [10] deals with PPARg:RXRa 90nM:30nM, anti-RXR (NR concentration 90 nM, RXRa partner concentration 30 nM). An outline of the steps: as §1
Assay [11] deals with PPARg:RXRa DBDmut IVT, anti-RXR (DBD mutation: RXRa K156A/R161A, NR concentration 270 nM, RXRa partner concentration 90 nM). An outline of the steps: as §1
The test system of assay [12] is PPARg:RXRa IVT, anti-PPARg (NR concentration 270 nM, RXRa partner concentration 90 nM). Put shortly: as §1
Assay [13] has as its system PPARg DBDmut:RXRa IVT, anti-PPARg (DBD mutation: PPARg1 K132A/R137A, NR concentration 270 nM, RXRa partner concentration 90 nM). Put shortly:
as §1

Assay [14] concerns PPARg DBDmut IVT, anti-PPARg (DBD mutation: PPARg1 K132A/R137A, NR concentration 270 nM). Put shortly:
as §1

The subject of assay [15] is PPARg homodimer (NR concentration 180 nM). Put shortly: as §1
The subject of assay [16] is PXR:RXRa (NR concentration 270 nM, RXRa partner concentration 90 nM). An outline of the steps:
as §1

Assay [17] deals with PXR homodimer (NR concentration 270 nM). Put shortly:
as §1

The test system of assay [18] is RARa:RXR (NR concentration 270 nM, RXRa partner concentration 90 nM). An outline of the steps: as §1
Assay [19] relates to RARa homodimer (NR concentration 270 nM). Put shortly:
as §1

In assay [20] the test system is RARb:RXRa (NR concentration 270 nM, RXRa partner concentration 90 nM). Put shortly:
as §1

For ATCTCTACGTAAAGATAGTTCAGTGAATGCAAAT, the PBM binding z-score in [1] was -0.547; in assay [2] it was -0.0846; in assay [3], 0.644; in assay [4], 0.0178; in [5], 0.419; in [6], -0.229. Also, the PBM binding z-score in assay [7] was 0.493; in [8], 0.104; in assay [9] it was 0.0785; in assay [10], 0.04; in [11], -0.595; in assay [12], 0.188. Also, the PBM binding z-score is 0.317 in [13]; 1.43 in assay [14]; -0.705 in assay [15]; 0.115 in assay [16]; 0.219 in assay [17]; -0.211 in [18]. The PBM binding z-score in [19] amounted to 0.168; in assay [20] it was 0.474.
Consider CCGACTCGGGCAGAAAGGTTACCATACCATCCGG, for which the PBM binding z-score in assay [1] is 0.546; in assay [2], 0.698; in [3] it was -0.128; in assay [4] it was 0.841; in assay [5], -0.536; in [6], 1.97. Also, the PBM binding z-score in assay [7] is 1.41; in assay [8] it was 2.44; in assay [9], 0.663; in assay [10], 1.76; in [11], -0.0361; in [12], 0.238. Besides, the PBM binding z-score in [13] was -1.52; in assay [14], -1.19; in assay [15], 0.529; in assay [16], 0.674; in [17] it was -0.293; in assay [18], 1.33. Besides, the PBM binding z-score was -0.25 in [19] and 1.74 in [20].
With AGAATGAGCTTATTAAGATCAGGGAATTGCGGTC, the PBM binding z-score in [1] is -0.612; in assay [2], -0.88; in assay [3], -0.374; in [4], -0.82; in assay [5], -0.756; in assay [6], -0.52. For the same sequence, the PBM binding z-score was 0.00552 in assay [7]; -0.444 in assay [8]; -0.148 in [9]; -0.365 in assay [10]; -0.544 in assay [11]; -0.262 in [12]. For the same sequence, the PBM binding z-score is 0.296 in assay [13]; 0.244 in assay [14]; -0.453 in assay [15]; -0.238 in assay [16]; -0.13 in [17]; -0.065 in assay [18]. Further, the figures for the PBM binding z-score in assay [19] and in assay [20] were -0.11 and -0.496, respectively.
In the case of CGAACTAGGTCAGTACAGGACAGTGAAGGATGAT, the PBM binding z-score is 1.58 in assay [1]; 1.83 in assay [2]; -0.0342 in assay [3]; 0.493 in [4]; -0.478 in [5]; 3 in [6]. The PBM binding z-score in assay [7] turned out to be 4.93; in assay [8], 4.25; in [9], 1.71; in [10], 3.39; in [11], 7.48; in [12] it was 7.01. Also, the PBM binding z-score in assay [13] was 0.814; in assay [14], 0.573; in assay [15] it was 1.07; in [16], 0.911; in [17], -0.456; in [18] it was 0.671. In addition, the PBM binding z-score worked out at 0.153 in assay [19] and 3.04 in assay [20].
Regarding TCTATTAGTTGATTAGTGCAACCGAAACAGCGGA, the PBM binding z-score was found to be 0.567 in assay [1]; 0.676 in assay [2]; 0.422 in [3]; 0.608 in [4]; 0.403 in assay [5]; 0.779 in [6]. The PBM binding z-score in assay [7] is -0.179; in [8], 2.12; in assay [9] it was 3.55; in assay [10], 2.78; in assay [11] it was 1.81; in assay [12] it was 0.352. Further, the PBM binding z-score in assay [13] amounted to 1.1; in [14], 1.5; in [15], 0.86; in assay [16], 0.603; in [17] it was 0.441; in assay [18], 0.464. The PBM binding z-score is 1.06 in assay [19] and 0.332 in assay [20].
With ACTAGCAGGCCAAGGGTCACTCAAGATTAGTCCG, the PBM binding z-score in assay [1] is 2.48; in assay [2] it was 2.76; in assay [3], 0.0687; in assay [4] it was 2.81; in assay [5] it was -0.402; in assay [6], 4.43. Moreover, the PBM binding z-score in assay [7] is 7.75; in [8] it was 7.53; in [9], 7.41; in assay [10], 8.63; in assay [11] it was 0.983; in assay [12], 4.06. The PBM binding z-score in assay [13] is -0.0619; in [14] it was -0.0525; in [15], 2.65; in [16], 3.21; in assay [17], -0.112; in assay [18], 3.84. Moreover, the figures for the PBM binding z-score in assay [19] and in assay [20] were 0.215 and 3.41, respectively.
With TCTAGTTGGTCAAAGGTCAGACACTCGAAATGCG, the PBM binding z-score was 4.59 in assay [1]; 4.69 in assay [2]; 2.66 in assay [3]; 4.41 in assay [4]; 1.43 in [5]; 5.67 in assay [6]. In addition, the PBM binding z-score in assay [7] was 11.3; in [8] it was 9.55; in assay [9], 11.6; in [10], 11.6; in assay [11] it was 3.43; in assay [12], 5.86. The PBM binding z-score in assay [13] is 1.03; in assay [14], 0.417; in assay [15], 4.36; in assay [16], 4.74; in assay [17], 1.67; in assay [18], 6.17. The PBM binding z-score was found to be 3.82 in assay [19] and 4.53 in [20].
